HIV TAR-Tat: HIV-1 TAR-Tat binding disruption. z-score (test concentration not listed). HIV-1 TAR RNA, Tat peptide displacement FRET; active compounds read high. actives 0.6% (n = 100,000); active = z-score of 3 or more in at least 2 runs
CDC25B CDK2 inh: human CDC25B-CDK2/CyclinA binding inhibition; AID 1259370; actives 0.72% (n = 94,000); P30305+P24941; z-score (concentration not given with the values); HTRF CDC25B-CDK2/CyclinA binding, anti-His/anti-Flag; active compounds read high; in the data active = z-score above about 3.2
Of the large screens only hits and unclear results are named; the others gave an inactive call; ! = not confirmed by another sample. Sampled rows, rich in hits. Any-hit rate of the full collection: about 0.93%.

N#Cc1cc2c(nc1SCC(=O)N(c1ccccc1)c1ccccc1)CCCC2=O	none
COc1ccc(Br)cc1C1N2CC3(C(C)C)CN1CC(C(C)C)(C2)C3=O (configuration not stated)	none
O=C1CCSc2c1cccc2C(=O)N1CCOCC1	none (no result: CDC25B CDK2 inh)
CN(C)c1cccc2c1c(NC(=O)c1cc(Cl)sc1Cl)nn2C	CDC25B CDK2 inh 13 (no result: HIV TAR-Tat)
Cc1c2c(=O)n(-c3ccccc3)[nH]c2cc(=O)n1Cc1cccnc1	none
CN(C)C(=O)c1ccc2c(c1)nc(CN1CCN(S(=O)(=O)N(C)C)CC1)n2C	none (no result: CDC25B CDK2 inh)
N#CC1=C2SCN(Cc3ccccc3)CN2C(=O)CC1c1cccc2ccccc12 (configuration not stated)	none
O=C(CSc1nccn1Cc1ccco1)Nc1ccc(Br)cc1	none (no result: CDC25B CDK2 inh)
CCOc1cccc(-c2nc3c(c(=O)[nH]2)Cc2cc(Br)ccc2O3)c1O	none
COc1ccccc1C1CC(=O)N2CN(Cc3ccccc3)CSC2=C1C#N (configuration not stated)	CDC25B CDK2 inh 5.31
Cc1ccccc1N1CSC2=C(C#N)C(c3ccc(Cl)cc3)CC(=O)N2C1 (configuration not stated)	none
O=C(Cn1cc(S(=O)(=O)Cc2ccccc2Cl)c2ccccc21)N1CCc2ccccc21	none (no result: CDC25B CDK2 inh)
CC(C)OCCCNC(=O)c1cnc(N2CCOCC2)nc1	none (no result: CDC25B CDK2 inh)
Cc1cc2c3c([nH]c2cc1S(=O)(=O)Nc1ccccc1)CCCC3=O	none (no result: CDC25B CDK2 inh)
O=C1c2cccnc2C(=O)N1Cc1ccc(S(=O)(=O)NCc2ccccn2)cc1	none (no result: CDC25B CDK2 inh)
COc1ccc(N2CSC3=C(C#N)C(c4cccc(Br)c4)CC(=O)N3C2)c(OC)c1 (configuration not stated)	none
CC(CCc1ccccc1)N1C(=S)NC2C=C(Cl)C=CC21 (configuration not stated)	CDC25B CDK2 inh 3.6 (no result: HIV TAR-Tat)
CCCCC(=O)Nc1ccc2nc(NS(C)(=O)=O)sc2c1	none (no result: CDC25B CDK2 inh)
N#CC1=C2SCN(c3cccc(Cl)c3)CN2C(=O)CC1c1ccc(F)cc1 (configuration not stated)	CDC25B CDK2 inh 7.4
O=C(CSc1ncnc2c1sc1cccc(F)c12)NCCc1ccco1	HIV TAR-Tat 12 (no result: CDC25B CDK2 inh)
O=C(NCc1ccc2c(c1)OCO2)NC12CC3CC(CC(C3)C1)C2	none (no result: HIV TAR-Tat)
CN(C)/C=C/C(=O)c1ccc(-c2cc(C(F)(F)F)n(C)n2)s1	none (no result: HIV TAR-Tat)
CCCNC(=O)C1CCC(Cn2c(=O)c3sccc3n(C)c2=O)CC1 (configuration not stated)	none (no result: CDC25B CDK2 inh)
CC(C)c1cc(C2CCCN2C(=O)c2cc(-c3ccccc3)no2)no1 (configuration not stated)	none (no result: CDC25B CDK2 inh)
CCCSc1nc2c(c(=O)[nH]1)C(c1ccccc1)C(C(=O)OC(C)C)=C(C)N2 (configuration not stated)	none
CC1CCCCN1CCN1C(=O)c2ccc(-c3ccco3)n2CC1(C)C(=O)NC1CCCCC1 (configuration not stated)	none (no result: CDC25B CDK2 inh)
CN(C)CCNC(=O)c1c(-c2ccccc2)c(-c2ccccc2)nn(C)c1=O	none
COc1ccc(N2CSC3=C(C#N)C(c4c(F)cccc4Cl)CC(=O)N3C2)c(OC)c1 (configuration not stated)	none
CCC(=O)N1CCc2cc(Br)cc(S(=O)(=O)NCCN3CCCCC3C)c21 (configuration not stated)	none (no result: HIV TAR-Tat)
O=C(NCCCNC(=O)c1cnccn1)c1cnccn1	none
CCCc1nc(SCc2cc(=O)c3ccccc3[nH]2)n[nH]1	none (no result: CDC25B CDK2 inh)
CC(C)N1C(=O)C(O)(CC(=O)c2ccccc2)c2ccccc21 (configuration not stated)	none
CN(C)c1ccc(C(CNS(=O)(=O)c2ccc(F)cc2)N2CCc3ccccc32)cc1 (configuration not stated)	none (no result: CDC25B CDK2 inh)
CCS(=O)(=O)N1CCCc2ccc(NS(=O)(=O)c3cc(F)ccc3F)cc21	none (no result: CDC25B CDK2 inh)
CCOC(=O)c1sc(Sc2ccc(C(F)(F)F)cn2)c2c1CC(C)(C)CC2=O	none (no result: HIV TAR-Tat)
Cc1cc2c3c([nH]c2cc1S(=O)(=O)Nc1ccc(S(N)(=O)=O)cc1)CCCC3=O	HIV TAR-Tat 11 (no result: CDC25B CDK2 inh)
Cc1cc2c(NC(=O)Nc3ccc(C(C)(C)C)cc3)cccc2nn1	none (no result: HIV TAR-Tat)
COc1ccc(-c2nnc3c4cc5c(cc4n(Cc4ccccc4)cc2-3)OCCO5)cc1	none
CC1(C)Cc2ccccc2C(CSc2ccccc2C(=O)O)=N1	none
O=C(CSc1ccsc1[N+](=O)[O-])NC1CCCC1	none
O=C1c2ccccc2-c2c1cccc2C(=O)N1CCOCC1	CDC25B CDK2 inh 17
O=c1oc2c(O)c(O)cc3c(=O)oc4c(O)c(O)cc1c4c23	HIV TAR-Tat 31! (no result: CDC25B CDK2 inh)
Cc1cc2oc(C(=O)Nc3ccc(S(=O)(=O)Nc4onc(C)c4C)cc3)cc(=O)c2cc1C	HIV TAR-Tat 4.4
C=CCN(C(=O)CSc1nncn2c1cc1occc12)c1ccccc1	none (no result: CDC25B CDK2 inh)
CC(C)CC(=O)NC(NC(=S)Nc1ccccc1Br)C(Cl)(Cl)Cl (configuration not stated)	none (no result: HIV TAR-Tat)
COc1cc(CNc2ccc3[nH]c(=O)[nH]c3c2)cc(Br)c1OCc1cccs1	CDC25B CDK2 inh 8.9 (no result: HIV TAR-Tat)
CCOC(=O)c1ccc(NC(=S)NC(NC(=O)c2ccccc2Br)C(Cl)(Cl)Cl)cc1 (configuration not stated)	none (no result: HIV TAR-Tat)
Cc1ccc(C2Nc3ccccc3NC3=C2C(=O)CC(c2cccs2)C3)cc1 (configuration not stated)	none
COc1nc2ccc(C)cc2cc1-c1noc(-c2ccncc2)n1	none
N#Cc1c(NC(=O)c2ccc3snnc3c2)sc2c1CCCC2	none
S=C(Nc1ccc2nc3c4ccccc4c4ccccc4c3nc2c1)NC1CC1	CDC25B CDK2 inh 7.1 (no result: HIV TAR-Tat)
CC1CC(C)CN(C(=O)CCS(=O)(=O)c2ccc3c(c2)n(C)c(=O)c(=O)n3C)C1 (configuration not stated)	none
O=c1cc(O)c2sc3nc(-c4ccncc4)ccc3c2[nH]1	HIV TAR-Tat 15
Cc1cccc(N2CSC3=C(C#N)C(c4ccccc4)CC(=O)N3C2)c1 (configuration not stated)	CDC25B CDK2 inh 5.2
O=C(C1CC1)n1nc(-c2ccco2)nc1NCc1ccc(Br)cc1	none
C=C1c2cccc(O)c2C(O)=C2C(=O)[C@]3(O)C(O)=C(C(N)=O)C(=O)[C@@H](N(C)C)[C@@H]3[C@@H](O)[C@H]12	HIV TAR-Tat 16 (no result: CDC25B CDK2 inh)
COc1ccccc1Nc1nc(-c2cc3c(ccc4ccccc43)oc2=O)cs1	none (no result: HIV TAR-Tat)
Cc1ccccc1-c1coc(-c2ccc(N)cc2)n1	none (no result: CDC25B CDK2 inh)
O=C(c1ccco1)N1CCN(S(=O)(=O)c2ccccc2)CC1	none
O=C1c2ccccc2-c2onc3c(N4CCN(C(=O)c5ccco5)CC4)cc(NCc4ccco4)c1c23	HIV TAR-Tat 15
CCN(Cc1ccccc1)C(=O)CSc1nncn2c1cc1occc12	HIV TAR-Tat 6.69 (no result: CDC25B CDK2 inh)
Cc1cccc2c1N[C@H](c1ccc(C(=O)O)cc1)C1CC=CC21 (some centres not stated)	CDC25B CDK2 inh 6.8
Cc1ccc(S(=O)(=O)NC(=O)Nc2ncc3c(n2)CC(c2ccco2)CC3=O)cc1 (configuration not stated)	CDC25B CDK2 inh 8.3
C=CCNC(=O)Nc1ccc2nc(-c3ccccc3)c(-c3ccccc3)nc2c1	none (no result: HIV TAR-Tat)
CC1CCC(NC(=O)C2(C)Cn3c(ccc3-c3ccco3)C(=O)N2Cc2cccs2)CC1 (configuration not stated)	none (no result: CDC25B CDK2 inh)
COc1cc2nc(N3CCCN(C)CC3)nc(NC3CCN(Cc4ccccc4)CC3)c2cc1OC	HIV TAR-Tat 5.1
N#Cc1c(N)nc2c(c1N)C(C(C#N)C#N)c1cc(Br)ccc1O2 (configuration not stated)	CDC25B CDK2 inh 7 (no result: HIV TAR-Tat)
CCc1ccc(C(=O)CC2(O)C(=O)N(C(C)C)c3ccccc32)cc1 (configuration not stated)	CDC25B CDK2 inh 16
Nc1ccc(F)c(-c2nnc(-c3ccccc3)o2)c1	HIV TAR-Tat 33 (no result: CDC25B CDK2 inh)
Cc1nc(N2CCOCC2)cc(N2CCN(C(=O)Nc3ccccc3Cl)CC2)n1	none
N#CC1=C2SCN(c3ccccc3F)CN2C(=O)CC1c1ccccc1 (configuration not stated)	CDC25B CDK2 inh 6.5
